PKM2 activator: increases activity of human pyruvate kinase M2; P14618; purified PKM2, Kinase-Glo ATP luminescence, activation; response scale: 0% is enzyme alone, no compound; Potency, µM (series often up to 57.5 µM), for inactives: at the highest dose activation, most hits filed as activators; hit rate 0.34% among 260,000; AID 1631; also: potency is read from the fitted curve at half-maximal effect; % is scaled to controls: 0 for no effect and ±100 for the full control effect; nearly all actives have a fitted effect of over 55% in size
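hPK-M2, >95% pure; 0.1 mM ADP / 0.5 mM PEP final; imidazole pH7.2 buffer w/ 7 mM MgCl2, 50 mM KCl; 1 h RT; Kinase-Glo lum. Intermediate enzyme activity for dual inhibitor/activator qHTS.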
Luc counter: counter-screen: inhibitors of Kinase-Glo firefly luciferase. Kinase-Glo luciferase, ATP luminescence, 8 min. Q27757. AID 1379. Potency, µM (top dose mostly 38.3 µM), without a hit: at the highest dose activity change, negative = inhibition, usual class: inhibitors. hit rate 0.28% among 200,000; also: potency is read from the fitted curve at half-maximal effect; % is scaled to controls: 0 for no effect and ±100 for the full control effect; nearly all actives have a fitted effect of over 60% in size
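Luminescence was the read-out, taken after 8-minute incubation at ambient temperature. Luciferase turned over luciferin with 10 uM ATP in imidazole pH 7.2 buffer containing KCl, MgCl2, Tween 20 and BSA.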
CBFb-RUNX1 inh: blocks binding between human CBF-beta and RUNX1. Q01196+Q13951. AlphaScreen CBFb-His/RUNX1-biotin binding, biochemical. Potency, µM (doses to about 59.8 µM), for the others: at the highest dose activity, negative = inhibition, most hits filed as inhibitors. 230,000 tested, under 10 active; also: % of control where 0% means no effect
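His-tagged CBF-beta and biotinylated RUNX1 (30 nM each) were premixed 20 min at room temperature, exposed to compound for 15 min, then given nickel-chelate and streptavidin AlphaScreen beads (50 ng each). After 90 min, AlphaScreen signal was read.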
Tb PFK inh-1: T. brucei PFK enzyme inhibition. O15648. Potency, µM (doses to about 57.5 µM), for the others: top-dose activity, negative = inhibition, actives largely listed as inhibitors. T. brucei PFK, ADP-Glo luminescence. hit rate 0.17% among 330,000;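 also: potency is read from the fitted curve at half-maximal effect; 0% = uninhibited 1x PFK enzyme wells and -100% = no-enzyme wells; nearly all actives have a fitted effect of over 60% in size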
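Luminescent ADP detection (ADP-Glo, two-step: ATP depletion then ADP-to-ATP conversion for luciferase) reported PFK activity after 45 min room-temperature reaction of 1.25 nM enzyme with 0.5 mM F6P and 0.1 mM ATP at pH 8.0.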
GALK inh: galactokinase (human) inhibition. Potency, µM (series often up to 57.5 µM), for the others: top-dose activity change, negative = inhibition, usual class: inhibitors. P51570. hit rate 0.007% among 270,000. Purified GALK, Kinase-Glo residual ATP luminescence; also: potency is read from the fitted curve at half-maximal effect; % is scaled to controls: 0 for no effect and ±100 for the full control effect
Target sequence (P51570 whole entry, looked up): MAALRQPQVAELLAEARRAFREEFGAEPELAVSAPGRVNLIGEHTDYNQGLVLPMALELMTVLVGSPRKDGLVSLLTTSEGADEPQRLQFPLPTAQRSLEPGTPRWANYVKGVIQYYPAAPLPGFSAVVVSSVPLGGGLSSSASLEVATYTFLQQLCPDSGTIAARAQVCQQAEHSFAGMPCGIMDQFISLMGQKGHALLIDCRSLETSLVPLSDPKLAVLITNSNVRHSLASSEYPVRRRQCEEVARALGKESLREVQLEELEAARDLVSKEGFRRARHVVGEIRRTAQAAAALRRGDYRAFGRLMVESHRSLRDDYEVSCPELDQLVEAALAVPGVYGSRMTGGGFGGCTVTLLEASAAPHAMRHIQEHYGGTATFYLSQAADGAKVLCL
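GALK at 5 nM final was combined with compound, 35 uM ATP and 100 uM galactose in HEPES pH8.0 with MgCl2 and DTT. The reaction ran one hour at room temperature before luminescent ATP detection.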
Tb PFK KinaseGlo: orthogonal confirmation of T. brucei phosphofructokinase inhibitors; shares compounds with Tb PFK inh-1; Tb PFK enzyme, ATP depletion, Kinase-Glo Plus luminescence; Potency, µM (top dose mostly 57.5 µM), for the others: top-dose inhibition; hit rate 47% among 1,100; calls by dose curve; also: potency is read from the fitted curve at half-maximal effect; nearly all actives have a fitted effect of over 60% in size
Tb PFK inh-2: T. brucei PFK enzyme inhibition, hit validation. purified T. brucei PFK, ADP-Glo luminescence, 45 min. Potency, µM (series often up to 57.5 µM), for the others: at the highest dose activity change, negative = inhibition, usual class: inhibitors. AID 504637. hit rate 41% among 1,100. shares compounds with Tb PFK inh-1;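 also: potency is read from the fitted curve at half-maximal effect; plate controls were full PFK enzyme control for no effect and no enzyme control for full effect; nearly all actives have a fitted effect of over 60% in size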
Starred values were filed as active, the others as inactive; ? = inconclusive; / = no result shown; [ ] = dose if it differs, or a comment. In the library only some 0.56% were active in any assay of this set; here they are far more common. Unless noted, calls follow the shape of the dose curve; as a rule, active = well fitted curve in the direction sought with a large enough effect; inconclusive = small, poorly fitted or top-dose-only effect, or another doubt; inactive = no such curve, though single readings can be large; an effect the other way counts as inactive or inconclusive.

SMILES | PKM2 activator | Luc counter | CBFb-RUNX1 inh | Tb PFK inh-1 | GALK inh | Tb PFK KinaseGlo | Tb PFK inh-2
O=C(NCc1ccccc1)c1cccn(Cc2cccc(Cl)c2)c1=O | / | / | / | 0% | / | / | /
Cc1nn(Cc2ccc(Cl)c(Cl)c2)c(C)c1NC(=O)c1cc(-c2ccco2)on1 | 10% | 2% | -1% | 4.8µM* | -2% | 2.7µM* | 6µM*
O=C(CN1CC(c2ccccc2)CC1=O)Nc1ccc(F)cc1 (stereo unspecified) | 5% | 3% | -7% | 3% | -2% | / | /
c1ccc(N2CC[C@@]3(CCCNC3)C2)cc1 | / | -4% | / | / | / | / | /
COc1ccc(CCNC(=O)COC(=O)Cc2ccccc2)cc1 | 1% | / | -3% | 0% | 0% | / | /
NC(=S)NNc1ccc(Cl)c(Cl)c1 | 6% | / | -2% | 19µM* | / | 4.8µM* | 12µM*
O=C(Nc1ccc(Cl)cc1C(=O)c1ccccc1)c1ccccc1 | 0% | -1% | 1% | -5% | 2% | / | /
Cc1cc(OCC(=O)Nc2ccc(S(=O)(=O)N3CCN(C)CC3)cc2)ccc1Cl | -18% | 1% | -5% | 27µM* | -3% | ? | ?
Cc1ncc([N+](=O)[O-])n1CC(=O)Nc1ccc(F)c(F)c1 | / | / | / | ? | 0% | ? | ?
CCSS(=O)(=O)c1cccc2cccnc12 | 9% | / | -7% | 21µM* | -1% | 8.5µM* | 19µM*
O=C(CCC(=O)N1CCN(c2cccc(Cl)c2)CC1)c1cccs1 | / | / | / | ? | / | ? | ?
COc1cc(/C=C(\C#N)C(=O)NCC2CCCO2)ccc1OC(=O)c1ccco1 (stereo unspecified) | / | / | / | ? | / | -30% | ?
CCN(CC)CCOC(=O)c1ccc(N=Cc2c(O)[nH]c(=O)[nH]c2=O)cc1 | 5% | -6% | 0% | -3% | 2% | / | /
COc1ccc(C=O)cc1OC | / | / | 17%[21.7 µM] | / | / | / | /
O=C1NC(c2ccc(Cl)c([N+](=O)[O-])c2)Nc2ccccc21 (stereo unspecified) | ? | -4% | -2% | 21µM* | 0% | 24µM* | 13µM*
CCc1cccc(C)c1NC(=O)COC(=O)CNS(=O)(=O)/C=C/c1ccccc1 | -1% | 3% | 1% | ? | -1% | ? | 27µM*
COC(=O)c1[nH]c2ccc(C)cc2c1NC(=O)CN1CCCc2ccccc21 | -4% | -8% | 3% | ? | 0% | -30% | ?
NC(N)=Nc1ccc2[nH]c3c(c2c1)C[C@]1(O)[C@@H]2Cc4ccc(O)c5c4[C@]1(CCN2CC1CC1)[C@@H]3O5 | / | 0% | 6%[21.7 µM] | / | / | / | /
O=C(O)c1cccc2c1C(=O)c1cc(Br)ccc1S2(=O)=O | / | / | / | ? | / | -29% | ?
O=C(Nc1ccc(Cc2ccncc2)cc1)c1ccc(Cl)c([N+](=O)[O-])c1 | 2% | 1% | 13% | 21µM* | -1% | 21µM* | ?
ClC(Br)Br | / | / | -2%[21.7 µM] | / | / | / | /
COc1cccc(OCCc2c(C)n[nH]c2C)c1 | 6% | 0% | 0% | 27µM* | 0% | ? | ?
Cc1cc([N+](=O)[O-])c(Cl)cc1NC(=O)C(C)C | 0% | -2% | 1% | ? | 3% | / | /
S=C(NCc1ccco1)N1CCN(c2cccc(Cl)c2)CC1 | 2% | 4% | -4% | ? | 6% | 24µM* | ?
NCC(CC(=O)O)c1ccc(Cl)s1 (stereo unspecified) | / | / | -1% | / | / | / | /
SMILES | PKM2 activator | Luc counter | CBFb-RUNX1 inh | Tb PFK inh-1 | GALK inh | Tb PFK KinaseGlo | Tb PFK inh-2
O=C(NCc1cccnc1)Nc1ccccc1Cl | / | / | / | -4% | 2% | / | /
CN(C(=O)Cc1ccc(Cl)c(Cl)c1)C(CN1CCCC1)c1cccc(N=C=S)c1 (stereo unspecified) | / | / | 3% | / | / | / | /
CCn1c(CCNC(=O)c2ccc(OC)cc2)nnc1SCc1ccc(Cl)c(Cl)c1 | -3% | -1% | -6% | 17µM* | 1% | 12µM* | 24µM*
CC(C)CON=O | / | / | -5%[21.7 µM] | / | / | / | /
COc1ccccc1CC(=O)Nc1ccc2c(c1)C(=O)NC2=O | -3% | 0% | 0% | ? | 1% | ? | ?
NS(=O)(=O)c1ccc(NC(=S)N2CCN(c3cccc(Cl)c3)CC2)cc1 | 6% | 3% | -11% | ? | -1% | 11µM* | 15µM*
CC(=O)Oc1ccc(CC(C(=O)O)N2C(=O)c3ccccc3C2=O)cc1 (stereo unspecified) | / | / | / | ? | 5% | 17µM* | ?
O=C1CC(=O)N(c2cccc(Cl)c2)C(=O)N1 | 0% | 2% | -2% | 9% | -1% | / | /
CCN(CC)CCOC(=O)c1ccc(N/C=C(/C#N)c2nc(-c3cc4ccccc4oc3=O)cs2)cc1 | / | / | / | ? | 3% | -25% | ?
NC(=O)CF | / | / | 7% | / | / | / | /
C=C(C)C(=O)Nc1cccc(C2=NOC3(C2)C[C@@H](C(N)=O)N(C(=O)c2ccc(Cl)cc2)C3)c1 (stereo partly specified) | -3% | / | ? | 9.5µM* | -2% | 0.67µM* | 0.95µM*
O=C(O)c1ccc(Cl)c(S(=O)(=O)Nc2cccc(C(=O)Nc3cccc(C(F)(F)F)c3)c2)c1 | -14% | 5% | 2% | ? | 3% | ? | ?
COc1cc(/C=C(\C#N)C(=O)c2ccc(O)c(O)c2)cc(I)c1O | / | -3% | / | 1.7µM* | / | 6% | -17%
N/C(=N/[N+](=O)[O-])N1CCN(C(=O)Oc2ccc([N+](=O)[O-])cc2)CC1 | / | / | / | 2% | -2% | / | /
O=C(O)c1ccc(Cl)c(S(=O)(=O)Nc2ccc3cn[nH]c3c2)c1 | 12% | 7% | ? | ? | 0% | 9% | 1%

Screens as filed in PubChem BioAssay.
